Each structure is given as a SMILES string. Records with an inconclusive call do not appear. Entries that show only a call come without a potency. Activity calls are given as the source filed them. Calls follow the shape of the full dose curve. Residues, ends and D or L forms follow the SMILES beside them.

The assay is described as follows: Cytotoxicity counterscreen for inhibitors of SARS-CoV-2 cell entry (AID 1645845). Also: nearly all actives have a fitted effect of over 50% in size. The note with it: cell viability (SARS-CoV-2 entry assay cells); series mostly up to 57.1 µM. The essentials: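 After a 15 min room-temperature ATPLite 1step step, luminescence reflected ATP remaining in HEK293-ACE2 cells exposed to compound for 1 h plus 48 h at 37 C, with percent activity set by cell and no-cell controls.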
Take `CN(C)CCOc1ccc(/C(=C(/CCCl)c2ccccc2)c2ccccc2)cc1`: the Potency entry was “inactive”.
The result for `C/C(=C(\CCO)SS/C(CCO)=C(\C)N(C=O)Cc1cnc(C)nc1N)N(C=O)Cc1cnc(C)nc1N` reads “inactive”; that for `C[N+]1(C)CCCC(OC(=O)C(O)(c2ccccc2)c2ccccc2)C1` (stereo not drawn), “inactive”; that for `COc1ccc2cccc(CCNC(C)=O)c2c1`, “inactive”.
On to `CCOC(=O)c1ccc(OCCN2C[C@H](O)[C@@H](O)[C@H](O)[C@H]2CO)cc1`, for which the Potency entry was “inactive”.
The value for `C[C@]12C=CC(=O)C=C1CC[C@@H]1[C@@H]2[C@@H](O)C[C@@]2(C)[C@H]1CC[C@]2(O)C(=O)CO` was “inactive”.
As for `NS(=O)(=O)c1ccc(Cl)c(S(N)(=O)=O)c1`, the Potency entry was “inactive”.
For `O=C(COCCOCCOCC(=O)Nc1c(I)cc(I)c(C(=O)O)c1I)Nc1c(I)cc(I)c(C(=O)O)c1I`, the Potency entry was “inactive”.
The result for `CC(C)(C)NCC(O)c1cc(O)cc(O)c1` (stereo not drawn) reads “inactive”.
Regarding `NNC(=O)c1ccncc1`, the Potency result is “inactive”.
With `CCCC(=O)O[C@]1(C(=O)CO)CC[C@H]2[C@@H]3CCC4=CC(=O)CC[C@]4(C)[C@H]3[C@@H](O)C[C@@]21C`, the Potency result was “inactive”.
In the case of `CC(CN(C)C)C(C)(O)Cc1ccc(Cl)cc1` (stereo not drawn), the Potency result was “inactive”.
The value for `CC(=O)O[C@@H]1CC2C3CCc4cc(OC(=O)c5ccccc5)ccc4C3CCC2(C)[C@H]1OC(C)=O` (stereo partly drawn) was “inactive”; that for `Cc1nnc(NS(=O)(=O)c2ccc(N)cc2)s1` was “inactive”.
The value for `Cc1c[nH]c2ccccc12` was “inactive”; that for `CSCC[C@H](NC(=O)[C@H](Cc1ccc(OS(=O)(=O)O)cc1)NC(=O)[C@@H](N)CC(=O)O)C(=O)NCC(=O)N[C@@H](Cc1c[nH]c2ccccc12)C(=O)N[C@@H](CCSC)C(=O)N[C@@H](CC(=O)O)C(=O)N[C@@H](Cc1ccccc1)C(N)=O` was “inactive”; that for `O=[N+]([O-])c1cncn1CCN1CCOCC1` was “inactive”.
The value for `NC(=O)c1cnccn1` was “inactive”.
In the case of `CCN1C(=O)NC(c2ccccc2)C1=O` (stereo not drawn), the Potency result was “inactive”.
The result for `NCC(=O)CCC(=O)O` reads “inactive”; that for `CC(C)Cn1cnc2c(N)nc3ccccc3c21`, “inactive”.
The result for `CN1C(CSCC(F)(F)F)Nc2cc(Cl)c(S(N)(=O)=O)cc2S1(=O)=O` (stereo not drawn) reads “inactive”; that for `CCN(CC)CCNC(=O)c1ccc(N)cc1`, “inactive”.
Consider `CCCNC(C)C(=O)Nc1c(C)csc1C(=O)OC` (stereo not drawn), for which the Potency result is “inactive”.
The value for `Oc1ccccc1` was “inactive”; that for `C[C@@H]1C[C@H]2[C@@H]3C[C@H](F)C4=CC(=O)C=C[C@]4(C)[C@@]3(F)[C@@H](O)C[C@]2(C)[C@@]1(O)C(=O)CO` was “inactive”; that for `NCCS(=O)(=O)O` was “inactive”.
The result for `CCCOC(=O)c1ccccc1` reads “inactive”; that for `CN1CCN2c3ncccc3Cc3ccccc3C2C1` (stereo not drawn), “inactive”.
Take `COC(=O)[C@@H]1[C@H]2C[C@H]3c4[nH]c5ccccc5c4CCN3C[C@@H]2CC[C@@H]1O`: the Potency entry is “inactive”.
Turning to `Cc1ccnc(NS(=O)(=O)c2ccc(N)cc2)n1`, the Potency entry was “inactive”.
With `O=C(O)Cc1sc(-c2ccccc2)nc1-c1ccc(Cl)cc1`, the Potency result was “inactive”.
With `CC[N+](CC)(CC)CCOc1cccc(OCC[N+](CC)(CC)CC)c1OCC[N+](CC)(CC)CC`, the Potency result is “inactive”.
The value for `CCc1oc2ccccc2c1C(=O)c1cc(I)c(O)c(I)c1` was “inactive”; that for `O=C(O)CCCCC1CCSS1` (stereo not drawn) was “inactive”; that for `COC(=O)[C@H](Cc1ccccc1)NC(=O)[C@@H](N)CC(=O)O` (H-Asp-Phe-OMe) was “inactive”.
For `C/C=C1\[C@H]2C=C(C)C[C@]1(N)c1ccc(=O)[nH]c1C2`, the Potency entry is “inactive”.
On to `NS(=O)(=O)c1cc(C(=O)NN2C[C@H]3[C@H]4CCC(C4)[C@H]3C2)ccc1Cl`, for which the Potency result is “inactive”.

The record behind these values is PubChem BioAssay (NCATS).
